This excerpt belongs to a sample that is enriched for hits.
Pf Dd2 inh – inhibitors of Plasmodium falciparum Dd2 growth; P. falciparum Dd2 growth, SYBR Green, 72 h; Potency, µM (series often up to 28.9 µM), for the others: at the highest dose activity, negative = inhibition, usual class: inhibitors; hit rate 4.3% among 120,000; active = well fitted inhibition curve with a large enough effect;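 note: plate controls were DMSO vehicle for no effect and reference drug for full effect; nearly all actives have a fitted effect of over 65% in size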
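Infected erythrocytes (Dd2, 0.3% parasitemia, 2.5% hematocrit final) are added to compound in RPMI-1640/Albumax II medium, grown 72 h at 37C in low oxygen, then lysed with saponin/Triton-X containing SYBR Green and read by fluorescence.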
* = called active by the depositor; [ ] = remark or other dose. Potency is the fitted concentration of half-maximal effect.

What do the screens show for `COc1ccc(C(=O)N2CC(=O)Nc3ccc(Br)cc3C2c2ccc(F)cc2)cc1OC` (stereo not drawn)?
Pf Dd2 inh: -24%

Results for c1cncc(-c2nnc([C@H]3CCN(Cc4c[nH]c5ccccc45)C3)o2)c1 ?
Pf Dd2 inh: inactive

Results for Cc1cc(C)c2c(=O)cc(C(=O)Nc3sc4c(c3C(=O)NCc3ccco3)CCCC4)oc2c1 ?
Pf Dd2 inh: -3%

Results for COCC(=O)N1C[C@@H]2C[C@H]1C(=O)N(Cc1ccc(OC)cc1)c1ccccc1O2 ?
Pf Dd2 inh: 1%[44.1 µM]

Results for N#Cc1ccc(C(=O)NC2CCc3n[nH]c(=O)n3CC2)cc1 (stereo not drawn) ?
Pf Dd2 inh: inactive

Results for Cc1cccc(C)c1NC(=O)N1CCC2(CC1)SCC(=O)N2Cc1ccccc1 ?
Pf Dd2 inh: -7%

Results for Cc1ccc(C)c(NC(=O)N2CCCC(c3noc(COc4ccccc4)n3)C2)c1 (stereo not drawn) ?
Pf Dd2 inh: 5µM*

What do the screens show for `COc1ccc(F)c(CN2CCCC(O)(CN(C)Cc3cc(C)on3)C2=O)c1` (stereo not drawn)?
Pf Dd2 inh: -5%

How did CNC(=O)N1CCC(C2CCN(C(=O)c3cn[nH]c3)C2)CC1 (stereo not drawn) do in these assays?
Pf Dd2 inh: 10%

What do the screens show for `COC[C@H]1CCCN1[C@@H]1[C@H](O)[C@H](CO)O[C@@H]1CN(Cc1ccc(F)cc1)Cc1ccc(F)cc1`?
Pf Dd2 inh: 4.5µM*

Results for COc1ccc(CCNC(=O)c2nnn3c2COC(c2ccc(C)cc2)C3)cc1OC (stereo not drawn) ?
Pf Dd2 inh: 8.9µM*

What do the screens show for `O=C1CO[C@H]2CCN(CCCc3ccccc3)CC[C@@H]2N1c1ccccc1`?
Pf Dd2 inh: inactive

What do the screens show for `COc1ccc(C)cc1NC(=O)c1ccc2c(Cl)c3c(nc2c1)CCC3`?
Pf Dd2 inh: 30%

How did CCc1nc2c(c(-c3ccc(OC)cc3)n1)CCN(C(=O)c1ccc(OC)cc1)CC2 do in these assays?
Pf Dd2 inh: 28%

Results for Cc1nn(-c2ccc(C(F)(F)F)cc2)c(C)c1[C@@H]1C=C[C@@H](NC(=O)C2CCCCC2)C1 ?
Pf Dd2 inh: inactive

How did CN1C[C@H](NC(=O)NC2(c3ccccc3)CCOCC2)CCC[C@@H](C(=O)N(C)Cc2cccnc2)CC1=O do in these assays?
Pf Dd2 inh: -1%

What do the screens show for `Cn1nc(C2CCN(C(=O)c3cccnc3)CC2)c2c1CCOC2`?
Pf Dd2 inh: inactive[5.79 µM]

What do the screens show for `COc1ccc(CC(=O)N2CCCN(c3cc(-c4ccc(F)cc4)[nH]n3)CC2)cc1`?
Pf Dd2 inh: inactive

How did Cc1cc(C)cc(N2C(=O)CCSC23C(=O)N(Cc2ccccc2)c2ccccc23)c1 (stereo not drawn) do in these assays?
Pf Dd2 inh: inactive

What do the screens show for `Cc1nccn1CC1(CNc2ncncn2)CC1`?
Pf Dd2 inh: 6%

How did Cc1ccc(-c2cc(N3CCCN(C(=O)CCc4ccccc4)CC3)n[nH]2)cc1C do in these assays?
Pf Dd2 inh: -19%

What do the screens show for `COc1ccc(C(=O)NC2CCN(c3cc(-c4ccc(OC)cc4)[nH]n3)C2)cc1` (stereo not drawn)?
Pf Dd2 inh: -10%

What do the screens show for `Cc1cn2nc(C(=O)Nc3ccc(C)c(F)c3)cc2c(N(C)Cc2ccccc2)n1`?
Pf Dd2 inh: 10µM*

Results for Cc1cc(Cn2cc3c4c(cccc42)[C@H](CC(C)C)N[C@H](C(=O)NCCN2CCOCC2)C3)no1 ?
Pf Dd2 inh: -6%

What do the screens show for `Nc1nc(C2CC(O)C2)cc(N2CCc3sccc3C2)n1` (stereo not drawn)?
Pf Dd2 inh: -25%

What do the screens show for `COc1ccccc1NC(=O)c1cc2ccc3cccnc3c2[nH]1`?
Pf Dd2 inh: inactive

What do the screens show for `COC1CCC12CCN(C(=O)c1cnn(C)c1)CC2` (stereo not drawn)?
Pf Dd2 inh: -16%

What do the screens show for `c1c[nH]c(C2CCCC2)n1`?
Pf Dd2 inh: -2%[76.6 µM]

What do the screens show for `COCCc1nncn1C1CCN(S(=O)(=O)c2ccccc2C(F)(F)F)CC1`?
Pf Dd2 inh: -20%

Results for COC(=O)c1sccc1NC(=O)N1[C@H]2CC[C@@H]1c1cncnc1C2 ?
Pf Dd2 inh: -14%

How did CCn1cc(S(=O)(=O)N2C[C@H]3CN(CCO)C[C@@]3(C(=O)O)C2)cn1 do in these assays?
Pf Dd2 inh: 1%

What do the screens show for `CN(C)c1ccc(C(=O)N2CCC3(CC2)N=C(c2ccc(Br)cc2)NO3)cc1`?
Pf Dd2 inh: inactive

Results for COCCCNC(=O)c1c(C)oc2c1CN(Cc1ccc(F)cc1)CC2 ?
Pf Dd2 inh: -23%

Results for COc1ccc(C2Cn3nnc(C(=O)N4CCC(C(=O)NCc5ccc(F)cc5)CC4)c3CO2)cc1 (stereo not drawn) ?
Pf Dd2 inh: -9%

Results for Cc1cccc(S(=O)(=O)c2cn(Cc3ccccc3)c3cc(N4CCCC(C)C4)c(F)cc3c2=O)c1 (stereo not drawn) ?
Pf Dd2 inh: inactive

What do the screens show for `Cc1ccc(-c2noc([C@@H]3C[C@H](NC(=O)Nc4ccc(Cl)cc4)CN3C)n2)cc1`?
Pf Dd2 inh: -8%[44.1 µM]

What do the screens show for `COCCn1ncc(N2CCCC(CC(=O)NCc3ccncc3)C2)cc1=O` (stereo not drawn)?
Pf Dd2 inh: 37%

How did COc1cccc(CC(=O)N2CCC3(CC2)OC(=O)N(Cc2ncccn2)C3(C)c2ccccc2)c1 (stereo not drawn) do in these assays?
Pf Dd2 inh: -4%

How did O=C1NCCN2CC3(CCN(C(=O)NCCc4ccccc4)CC3)CC12 (stereo not drawn) do in these assays?
Pf Dd2 inh: inactive

What do the screens show for `CC(C)N1CCN(Cc2cnc(N3CCOCC3)s2)CC1CCO` (stereo not drawn)?
Pf Dd2 inh: 1%

How did COc1ccccc1N1CCN(C(=O)C[C@@H]2CCNC[C@@H]2Cc2cc(-c3ccc(F)cc3)on2)CC1 do in these assays?
Pf Dd2 inh: 11µM*

How did CN1C[C@@H](NC(=O)c2cnccn2)C[C@H]1c1nc(-c2ccc(OC(F)(F)F)cc2)no1 do in these assays?
Pf Dd2 inh: 14µM*

How did O=C(c1nc(-c2ccc(Cl)nc2)c2cnccn12)N1CCOCC1 do in these assays?
Pf Dd2 inh: 5%

What do the screens show for `O=C1c2[nH]nc(-c3ccccc3O)c2C(c2ccc(F)cc2)N1CCO` (stereo not drawn)?
Pf Dd2 inh: -9%

How did O=C(c1cccc(Cl)c1)N1CCc2nc(C3CC3)nc(-c3ccc(O)cc3)c2CC1 do in these assays?
Pf Dd2 inh: 5µM*

Results for Cc1ccc(-c2cc(-c3ccc(=O)[nH]c3)c3cncn3c2)cn1 ?
Pf Dd2 inh: 47%[44.1 µM]

What do the screens show for `COCC1CCCN(Cc2nc(C(c3ccccc3)c3ccccc3)no2)C1` (stereo not drawn)?
Pf Dd2 inh: 11µM*

What do the screens show for `O=C1NCCCCCCN(C(=O)c2ccncc2)[C@H]2CCCC[C@@H]12`?
Pf Dd2 inh: -10%

How did CC(C)c1ccc(N2CC(C(=O)N(C)Cc3cnccn3)CC2=O)cc1 (stereo not drawn) do in these assays?
Pf Dd2 inh: -14%

How did O=C1[C@H]2CN(Cc3cccc(Br)c3)C[C@H]2C(=O)N1Cc1ccc2c(c1)OCO2 do in these assays?
Pf Dd2 inh: 1%

Results for COc1ccccc1-c1noc(-c2ccc(N3CCN(c4ccccc4)CC3)c([N+](=O)[O-])c2)n1 ?
Pf Dd2 inh: 10µM*

What do the screens show for `CC(C)(C)OC(=O)N1CCC(Cn2c(=O)[nH]c3cccnc32)CC1`?
Pf Dd2 inh: -18%[44.1 µM]

Results for CCNC(=O)N[C@H]1C[C@@H](Cc2cc(-c3ccccc3)on2)C1(C)C ?
Pf Dd2 inh: -16%[44.1 µM]
